# In paper PMC5540273 (PLoS ONE, 2017):
# Key:
# Conditions in all cases: concentration: 1 μM,replicates: in singlicate; n = 1
# EPHA7 = system: EPHA7
# EPHA8 = system: EPHA8
# EPHB1 = system: EPHB1
# EPHB2 = system: EPHB2
# EPHB3 = system: EPHB3
# EPHB4 = system: EPHB4
# EPHB6 = system: EPHB6
# ERBB2 = system: ERBB2
# ERBB3 = system: ERBB3
# ERBB4 = system: ERBB4
# ERK1 = system: T1, ERK1
# T1 construct: gene MAPK3
# ERK2 = system: T2, ERK2
# T2 construct: gene MAPK1
# ERK3 = system: T3, ERK3
# T3 construct: gene MAPK6
# ERK4 = system: T4, ERK4
# T4 construct: gene MAPK4
# ERK5 = system: T5, ERK5
# T5 construct: gene MAPK7
# ERK8 = system: T6, ERK8
# T6 construct: gene MAPK15
# ERN1 = system: ERN1
# FAK = system: T7, FAK
# T7 construct: gene PTK2
# FER = system: FER
# FES = system: FES
# 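Also: KINOMEscan kinase panel screen.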
SMILES,%Inh (EPHA7) [%],%Inh (EPHA8) [%],%Inh (EPHB1) [%],%Inh (EPHB2) [%],%Inh (EPHB3) [%],%Inh (EPHB4) [%],%Inh (EPHB6) [%],%Inh (ERBB2) [%],%Inh (ERBB3) [%],%Inh (ERBB4) [%],%Inh (ERK1) [%],%Inh (ERK2) [%],%Inh (ERK3) [%],%Inh (ERK4) [%],%Inh (ERK5) [%],%Inh (ERK8) [%],%Inh (ERN1) [%],%Inh (FAK) [%],%Inh (FER) [%],%Inh (FES) [%]
Cc1ccn2nc(-c3ccc(F)cc3)c(-c3ccncc3)c2c1.Cl [GW457859],0,0,0,0,2,3,8,64,24,32,0,0,1,15,8,0,0,0,2,0
CCOC(=O)N1CCC(n2cnc(-c3ccc(F)cc3)c2-c2ccnc(N)n2)CC1 [SB-219952],1,0,0,7,11,4,30,5,21,21,0,0,0,8,0,0,19,0,20,0
Cl.Nc1n[nH]c2cc(-c3ccccn3)ccc12 [GSK2189892],0,0,4,0,4,0,18,9,0,0,0,0,0,31,0,0,0,0,13,0
Cc1ccc(Nc2ccnc(Nc3ccc4c(c3)CS(=O)(=O)C4)n2)cc1O.Cl [GW579362],44,85,78,25,0,16,91.7,17,34,69,0,0,51,48,0,18,42,65,52,2
CC(C)S(=O)(=O)N1CCN(Cc2ccc3c(c2)nc(NC(=O)c2ccsc2)n3C[C@H](O)c2ccccc2)CC1 [GW635815],10,19,35,16,15,14,0,0,0,0,0,0,1,0,0,0,4,29,39,15
CCn1c(-c2nonc2N)nc2cncc(CNC3CCNCC3)c21.Cl [SB-747651],9,0,12,0,8,0,0,21,8,0,0,0,6,0,0,16,2,0,2,0
CS(=O)c1ccc(-c2coc3ccc(-c4n[nH]c(=O)o4)cc23)cc1 (stereo not drawn),0,0,0,12,0,0,25,0,13,5,7,1,0,0,0,44,0,0,0,0
O=C(Nc1cccc(C(F)(F)F)c1)c1cccc(Oc2ccc3nccn3n2)c1,5,27,20,9,12,23,12,0,40,0,7,7,0,2,22,4,29,38,5,0
C[C@@H]1CNc2c(sc3ccc4nc(-c5ccc(O)cc5)ccc4c23)C(=O)N1,0,0,5,12,0,0,9,26,0,6,0,16,0,13,8,3,10,6,0,4
Cc1ccc(C(=O)Nc2ccc(Oc3ccc4nc(NC(=O)C5CC5)cn4c3)c(F)c2)c(=O)n1-c1ccccc1,74,99.8,83,94.8,11,75,99.1,30,43,3,0,0,0,0,0,34,0,3,75,48
CN1CCN(CCNc2nc3cc(Oc4ccc(NC(=O)Nc5cc(C(F)(F)F)ccc5F)cc4)ccc3[nH]2)CC1.Cl.Cl [GW768504],0,23,17,34,14,17,25,0,0,0,0,0,0,0,0,69,0,11,20,9
O=c1[nH]cc(-c2ccc(O)cc2)c2sc(-c3ccncc3)cc12 [GSK1033723],0,2,0,26,15,13,0,28,0,2,0,0,11,1,0,0,0,0,1,13
CC(=O)Nc1ccc(-c2cc3ncnc(SCC(=O)O)c3s2)cc1,0,0,0,10,22,23,84,6,8,3,0,9,0,0,0,27,10,1,0,14
COc1cccc(C2=C(Nc3cccc(Cl)c3)C(=O)NC2=O)c1 [SB-341556],7,20,0,0,17,4,29,0,0,0,3,0,0,17,0,71,10,0,0,0
O=C1NCCc2[nH]c(-c3ccncc3)cc21,0,0,0,12,44,17,8,0,21,0,13,28,0,0,0,93.1,8,0,4,30
Cc1cccc2c(-c3ccncc3)c(-c3ccc(F)cc3)nn12.Cl [GW461487],9,16,5,94.5,7,0,26,1,0,16,0,0,5,15,0,0,7,0,4,0
CCn1c(-c2nonc2N)nc2cncc(Br)c21 [SB-738004],0,0,0,12,0,13,29,60,43,11,0,6,0,19,6,0,19,9,10,8
COc1cc(Nc2nccc(N3CCC(NC(=O)c4cccc(C#N)c4)C3)n2)cc(OC)c1OC (stereo not drawn) [GSK1379751],0,0,4,0,8,19,86,41,16,31,0,0,3,0,0,0,0,0,0,0
Cc1nnc(-c2ccc3occ(-c4ccc(S(C)=O)cc4)c3n2)o1 (stereo not drawn),0,0,0,0,10,12,0,17,0,0,0,19,0,0,0,0,0,0,0,15
COc1cccc(OC)c1C(=O)Nc1cccc(-c2nn3ccccc3c2-c2ccnc(Nc3cccc(F)c3)n2)c1 [GSK361065],14,17,100,0,8,8,42,61,0,84,1,6,1,9,2,3,10,1,24,20
COC(=O)c1cccc(NC(=O)NC2CCN(c3ccnc(Nc4cc(OC)c(OC)c(OC)c4)n3)C2)c1 (stereo not drawn) [GSK1379767],4,7,10,0,8,20,86,51,31,0,0,0,19,0,0,0,4,0,17,15
